Where “and” joins values, the source holds several entries; their conditions need not be identical. Identical values can stand only once. A number with no mark means an inactive call. Calls of active or inactive are those of the source.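 The calls were made as follows, unless noted: active = z-score of at least 1.8 in each of two replicates, scored against plate mean and spread of sample wells; inactive = the rest.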

Test [1] deals with NAD(+) hydrolase SARM1 (Homo sapiens) (UniProt Q6SZW1). Description: blocking NAD cleavage by SARM1 SAM-TIR – cell lysate, NAD-Glo luminescence (AID 1508614;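 active = compound whose remaining NAD level is above about 45 nM, limit read from the data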;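 also: higher remaining NAD means stronger inhibition of SARM1 NADase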). The conditions noted are these: SAM-TIR HEK293T lysate NADase, at 1 µM, stronger effect = higher value.
The target of test [2] is Mitogen-activated protein kinase 7 (Homo sapiens) (UniProt Q13164). In words: Gal4-ERK5 driven luciferase induction – cell-based, HTS, primary screen (AID 1508626;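 active = luciferase signal above three times the same-plate solvent-only control wells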;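 also: luciferase driven by Gal4-ERK5 fusion binding five Gal4 sites before minimal TATA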). The settings on record: HeLa Gal4-ERK5 transactivation, 18 h, at 5 µM, stronger effect = higher value.
A short description of test [3]: galactose survival enhancers in mitochondrial complex I cybrids – cell-based, galactose medium, ATP luminescence, primary screen (AID 1645843).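 Also: positive z means more ATP and so rescue of galactose-driven cybrid death.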 The settings on record: complex I mutant cybrid cells, 72 h, stronger effect = higher value.

Sequence of NAD(+) hydrolase SARM1 (Homo sapiens) (Q6SZW1 whole entry, looked up, the tested form may be a part): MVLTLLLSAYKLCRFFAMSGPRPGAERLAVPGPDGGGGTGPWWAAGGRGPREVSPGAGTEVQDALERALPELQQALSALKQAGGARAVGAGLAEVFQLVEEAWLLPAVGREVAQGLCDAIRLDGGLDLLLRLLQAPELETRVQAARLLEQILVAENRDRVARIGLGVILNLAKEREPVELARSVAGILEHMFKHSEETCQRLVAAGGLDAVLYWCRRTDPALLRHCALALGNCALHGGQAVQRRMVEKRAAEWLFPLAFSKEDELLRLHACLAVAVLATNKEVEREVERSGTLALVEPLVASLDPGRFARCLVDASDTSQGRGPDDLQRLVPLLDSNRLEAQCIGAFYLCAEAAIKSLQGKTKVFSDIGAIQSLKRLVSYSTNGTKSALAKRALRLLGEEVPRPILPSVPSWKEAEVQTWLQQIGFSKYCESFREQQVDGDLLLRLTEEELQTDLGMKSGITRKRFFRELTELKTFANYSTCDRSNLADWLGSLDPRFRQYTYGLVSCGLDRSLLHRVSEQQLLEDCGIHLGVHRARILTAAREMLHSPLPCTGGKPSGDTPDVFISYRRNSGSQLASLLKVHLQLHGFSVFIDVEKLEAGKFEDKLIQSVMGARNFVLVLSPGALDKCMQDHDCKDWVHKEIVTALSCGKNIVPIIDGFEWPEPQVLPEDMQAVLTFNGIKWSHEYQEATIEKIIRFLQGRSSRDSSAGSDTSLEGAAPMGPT
Sequence of Mitogen-activated protein kinase 7 (Homo sapiens) (Q13164 whole entry, looked up, the tested form may be a part): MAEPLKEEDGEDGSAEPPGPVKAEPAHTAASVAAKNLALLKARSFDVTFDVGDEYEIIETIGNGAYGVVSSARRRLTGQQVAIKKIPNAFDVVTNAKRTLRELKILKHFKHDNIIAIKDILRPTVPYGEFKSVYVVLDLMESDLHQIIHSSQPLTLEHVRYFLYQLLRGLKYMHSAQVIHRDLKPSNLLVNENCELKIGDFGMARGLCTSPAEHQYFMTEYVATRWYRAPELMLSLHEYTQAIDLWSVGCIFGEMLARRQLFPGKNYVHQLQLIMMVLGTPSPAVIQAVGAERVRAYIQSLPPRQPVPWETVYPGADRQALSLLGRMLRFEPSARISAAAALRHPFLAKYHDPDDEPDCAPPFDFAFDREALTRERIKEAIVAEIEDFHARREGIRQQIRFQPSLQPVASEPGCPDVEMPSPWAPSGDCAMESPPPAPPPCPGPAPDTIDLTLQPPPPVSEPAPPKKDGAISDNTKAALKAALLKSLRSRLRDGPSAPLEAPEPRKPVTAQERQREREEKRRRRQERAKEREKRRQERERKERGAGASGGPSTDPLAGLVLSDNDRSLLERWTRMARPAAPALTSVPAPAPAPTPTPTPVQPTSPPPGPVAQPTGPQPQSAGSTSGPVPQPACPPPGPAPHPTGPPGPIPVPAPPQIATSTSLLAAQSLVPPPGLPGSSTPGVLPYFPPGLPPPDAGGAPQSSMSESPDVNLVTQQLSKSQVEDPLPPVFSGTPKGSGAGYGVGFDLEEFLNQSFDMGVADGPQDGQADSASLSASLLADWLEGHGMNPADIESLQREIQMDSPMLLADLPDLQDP

In the case of `COc1cc(C(=O)NCc2ccc(OCCN(C)C)cc2)cc(OC)c1OC`, the remaining NAD in test [1] is 10 nM. Besides, the luciferase signal in test [2] is 48 AU. Further, the z-score in test [3] was 0.17.
The matching figures for `CC(CN(C)C)CN1c2ccccc2CCc2ccccc21` (configuration not stated): 10 nM, 64 AU and -1.16.
The matching figures for `CCCc1cc(C(N)=S)ccn1`: 10 nM, 96 AU and 0.335.
As to `COc1cccc2c1C(=O)c1c(O)c3c(c(O)c1C2=O)C[C@@](O)(C(=O)CO)C[C@@H]3O[C@H]1C[C@H](N)[C@H](O)[C@H](C)O1`, the remaining NAD in test [1] was 10 nM. Moreover, the luciferase signal in test [2] was 32 AU. For the same compound, the z-score in test [3] is -0.63 and -2.04.
In the case of `CC(=O)Oc1ccc(C(c2ccc(OC(C)=O)cc2)c2ccccn2)cc1`, the remaining NAD in test [1] was 10 nM. In addition, the luciferase signal in test [2] is 44 AU. The z-score in test [3] was -0.6.
On to `CN1CCN(CC(=O)N2c3ccccc3C(=O)Nc3cccnc32)CC1`, for which the remaining NAD in test [1] was 10 nM. Also, the luciferase signal in test [2] is 188 AU. In test [3], the z-score is 1.01 and 0.81.
In the case of `CC(=O)Nc1ccc(O)cc1`, the remaining NAD in test [1] is 10 nM. For the same compound, in test [2], the luciferase signal was 40 AU. In addition, the z-score in test [3] was -0.13.
As to `NC(N)=N/N=C/c1c(Cl)cccc1Cl`, the remaining NAD in test [1] is 10 nM. For the same compound, the luciferase signal in test [2] is 52 AU. In addition, the z-score in test [3] was -0.795 and 0.845 and -1.38.
In the case of `Nc1c(Br)cc(Br)cc1CNC1CCC(O)CC1` (configuration not stated), the remaining NAD in test [1] is 10 nM. Moreover, in test [2], the luciferase signal was 84 AU. Further, the z-score in test [3] was -0.32 and 0.295.
For `NC(N)=Nc1nc(CSCC/C(N)=N/S(N)(=O)=O)cs1`, the remaining NAD in test [1] was 10 nM. The luciferase signal in test [2] was 72 AU. Further, the z-score in test [3] is 0.125 and 0.38.
For `Nc1ccc(C(=O)O)c(O)c1`, in test [1], the remaining NAD was 10 nM. Also, in test [2], the luciferase signal is 44 AU. Further, the z-score in test [3] is 0.45.
For the compound `COCCc1ccc(OCC(O)CNC(C)C)cc1` (configuration not stated), the remaining NAD in test [1] was 10 nM. For the same compound, the luciferase signal in test [2] was 40 AU. In test [3], the z-score is 0.4 and 0.695.
For `C[n+]1cc2c3c(ccc2c2ccc4cc5c(cc4c21)OCO5)OCO3`, the remaining NAD in test [1] was 10 nM. For the same compound, the luciferase signal in test [2] was 84 AU. For the same compound, the z-score in test [3] is -1.38.
The corresponding values for `CCCCCCCCCCCCCCCCOP(=O)([O-])OCC[N+](C)(C)C` are 10 nM, 132 AU and -0.3.
Turning to `CN1CCN(C2=Nc3ccccc3Oc3ccc(Cl)cc32)CC1`, the remaining NAD in test [1] was 10 nM. Also, the luciferase signal in test [2] is 132 AU. In addition, the z-score in test [3] was -0.48 and -0.015.
For the compound `c1ccc(CN(CC2=NCCN2)c2ccccc2)cc1`, the remaining NAD in test [1] is 10 nM. For the same compound, in test [2], the luciferase signal was 112 AU. The z-score in test [3] was -0.39 and 0.065.
Consider `CC(=O)OC/C=C(C)/C=C/C=C(C)/C=C/C1=C(C)CCCC1(C)C`, for which the remaining NAD in test [1] is 10 nM. For the same compound, the luciferase signal in test [2] is 96 AU. Moreover, the z-score in test [3] is -0.205.
The corresponding values for `CC(=O)N(O)CCCCCNC(=O)CCC(=O)N(O)CCCCCNC(=O)CCC(=O)N(O)CCCCCN` are 10 nM, 40 AU and 0.76.
Take `CCCCC1C(=O)N(c2ccccc2)N(c2ccccc2)C1=O`: the remaining NAD in test [1] was 10 nM. Further, the luciferase signal in test [2] was 156 AU (active). Besides, the z-score in test [3] is 0.865 and 0.7.
Turning to `CN(C)CCCN1c2ccccc2Sc2ccc(C(F)(F)F)cc21`, the remaining NAD in test [1] was 10 nM. For the same compound, the luciferase signal in test [2] was 64 AU. In addition, in test [3], the z-score is -1.38.
For `Cc1ccc(S(=O)(=O)NC(=O)NN2CC3CCCC3C2)cc1` (configuration not stated), the remaining NAD in test [1] was 10 nM. For the same compound, the luciferase signal in test [2] was 36 AU. Moreover, the z-score in test [3] is 0.595.
For `CN1C(C(=O)Nc2ccccn2)=C(O)c2sccc2S1(=O)=O`, the remaining NAD in test [1] was 10 nM. Besides, the luciferase signal in test [2] is 180 AU. The z-score in test [3] is -0.07.
Consider `C=CCc1ccccc1OCC(O)CNC(C)C` (configuration not stated), for which the remaining NAD in test [1] is 10 nM. Further, the luciferase signal in test [2] was 60 AU. In addition, in test [3], the z-score is -0.345 and 0.39.
For `CC(C)COCC(CN(Cc1ccccc1)c1ccccc1)N1CCCC1` (configuration not stated), the remaining NAD in test [1] is 10 nM. Further, the luciferase signal in test [2] is 280 AU. In addition, the z-score in test [3] was -0.24 and -2.13.
Turning to `Nc1ccc(S(=O)(=O)Nc2ccnn2-c2ccccc2)cc1`, the remaining NAD in test [1] was 10 nM. For the same compound, the luciferase signal in test [2] is 96 AU. Also, the z-score in test [3] was 0.735.
The matching figures for `NCCS`: 10 nM, 76 AU and 0.24.
With `C[n+]1ccccc1/C=N/O`, the remaining NAD in test [1] was 10 nM. Moreover, the luciferase signal in test [2] is 84 AU. The z-score in test [3] was 0.085.
The matching figures for `COC(=O)N/N=C/c1c[n+]([O-])c2ccccc2[n+]1[O-]`: 10 nM, 172 AU and 0.34.
Consider `CC(=O)Oc1ccccc1C(=O)O`, for which, in test [1], the remaining NAD is 10 nM. Moreover, the luciferase signal in test [2] is 92 AU. Also, the z-score in test [3] was 0.51 and 0.115.
